The target in assay [1] is Serine/threonine-protein kinase pim-2 (Homo sapiens) (UniProt Q9P1W9). The following applies: at 1 µM.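 Also: each value is a mean of the inhibition measurements against the kinase.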
Assay [2] concerns the target Serine/threonine-protein kinase pim-3 (Homo sapiens) (UniProt Q86V86). The settings on record: at 0.1 µM.
Assay [3] shares this target. The settings on record: at 1 µM.
The target in assay [4] is T1, MAP kinase-activated protein kinase 5 (Homo sapiens) (UniProt Q8IW41).
T1 sequence (whole entry): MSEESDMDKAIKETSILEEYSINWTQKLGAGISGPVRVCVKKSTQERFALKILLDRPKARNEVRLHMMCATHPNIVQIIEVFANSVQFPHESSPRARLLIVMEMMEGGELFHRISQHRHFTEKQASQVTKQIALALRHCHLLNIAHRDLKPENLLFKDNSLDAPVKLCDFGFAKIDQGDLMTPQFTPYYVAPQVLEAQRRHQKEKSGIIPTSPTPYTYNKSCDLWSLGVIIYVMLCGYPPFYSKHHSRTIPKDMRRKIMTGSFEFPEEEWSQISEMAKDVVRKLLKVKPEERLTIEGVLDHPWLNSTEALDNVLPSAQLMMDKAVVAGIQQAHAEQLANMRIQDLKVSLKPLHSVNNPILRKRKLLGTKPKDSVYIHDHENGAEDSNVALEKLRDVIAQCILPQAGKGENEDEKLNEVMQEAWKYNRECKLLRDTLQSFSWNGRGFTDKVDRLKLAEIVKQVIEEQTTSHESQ
The settings on record: at 0.1 µM.

The target of assay [5] is T1, MAP kinase-activated protein kinase 5 (Homo sapiens). The settings on record: at 1 µM.
Assay [6] deals with Serine/threonine-protein kinase SIK1 (Homo sapiens) (UniProt P57059). The settings on record: at 0.1 µM.
For assay [7] the target is unchanged. The settings on record: at 1 µM.
In assay [8] the target is Serine/threonine-protein kinase SIK2 (Homo sapiens) (UniProt Q9H0K1). The settings on record: at 0.1 µM.
For assay [9] the target is unchanged. The settings on record: at 1 µM.
Assay [10] concerns the target T2, Serine/threonine-protein kinase TBK1 (Homo sapiens) (UniProt Q9UHD2).
T2 sequence (whole entry): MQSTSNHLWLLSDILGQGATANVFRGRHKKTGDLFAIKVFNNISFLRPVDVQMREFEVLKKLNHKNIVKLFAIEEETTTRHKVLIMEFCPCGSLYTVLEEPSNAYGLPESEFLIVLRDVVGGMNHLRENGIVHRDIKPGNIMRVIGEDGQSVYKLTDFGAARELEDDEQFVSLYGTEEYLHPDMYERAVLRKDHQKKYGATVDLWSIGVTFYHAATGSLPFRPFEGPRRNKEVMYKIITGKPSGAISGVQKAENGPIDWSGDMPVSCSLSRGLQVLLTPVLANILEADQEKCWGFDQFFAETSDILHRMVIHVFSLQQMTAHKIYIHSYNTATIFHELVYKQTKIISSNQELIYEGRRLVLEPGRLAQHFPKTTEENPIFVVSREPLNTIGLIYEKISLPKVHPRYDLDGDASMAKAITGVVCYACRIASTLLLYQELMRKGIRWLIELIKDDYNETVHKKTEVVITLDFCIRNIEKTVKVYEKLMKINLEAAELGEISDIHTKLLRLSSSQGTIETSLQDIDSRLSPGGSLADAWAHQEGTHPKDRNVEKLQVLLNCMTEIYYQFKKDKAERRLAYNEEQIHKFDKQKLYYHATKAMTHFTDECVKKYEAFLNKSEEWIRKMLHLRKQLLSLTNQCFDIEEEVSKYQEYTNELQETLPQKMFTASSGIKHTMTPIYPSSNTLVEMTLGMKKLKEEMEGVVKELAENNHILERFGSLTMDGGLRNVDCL
The settings on record: at 0.1 µM.

In assay [11] the target is T2, Serine/threonine-protein kinase TBK1 (Homo sapiens). The following applies: at 1 µM.
The target of assay [12] is T3, Testis-specific serine/threonine-protein kinase 1 (Homo sapiens) (UniProt Q9BXA7).
T3 sequence (whole entry): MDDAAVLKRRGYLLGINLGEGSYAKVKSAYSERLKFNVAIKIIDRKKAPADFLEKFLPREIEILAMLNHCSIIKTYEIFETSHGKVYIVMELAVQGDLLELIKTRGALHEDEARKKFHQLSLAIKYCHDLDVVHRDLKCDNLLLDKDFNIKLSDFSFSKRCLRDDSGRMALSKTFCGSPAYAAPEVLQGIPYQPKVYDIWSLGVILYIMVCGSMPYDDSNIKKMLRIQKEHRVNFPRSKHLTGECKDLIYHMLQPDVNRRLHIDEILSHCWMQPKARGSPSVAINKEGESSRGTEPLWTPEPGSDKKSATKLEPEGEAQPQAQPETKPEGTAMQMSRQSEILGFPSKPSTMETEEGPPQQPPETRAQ
The settings on record: at 0.1 µM.

Assay [13] deals with T3, Testis-specific serine/threonine-protein kinase 1 (Homo sapiens). The settings on record: at 1 µM.
Assay [14] deals with T4, Testis-specific serine/threonine-protein kinase 2 (Homo sapiens) (UniProt Q96PF2).
T4 sequence (whole entry): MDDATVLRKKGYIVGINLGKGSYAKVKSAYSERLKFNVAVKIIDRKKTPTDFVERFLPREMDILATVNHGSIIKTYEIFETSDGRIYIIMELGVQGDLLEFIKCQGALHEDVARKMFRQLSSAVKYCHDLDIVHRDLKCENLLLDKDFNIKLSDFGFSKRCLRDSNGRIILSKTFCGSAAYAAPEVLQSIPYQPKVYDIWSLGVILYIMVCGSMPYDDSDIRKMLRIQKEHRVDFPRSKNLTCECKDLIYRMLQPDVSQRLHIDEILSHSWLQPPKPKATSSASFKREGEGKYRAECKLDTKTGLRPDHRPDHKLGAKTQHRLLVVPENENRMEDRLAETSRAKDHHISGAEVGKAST
The settings on record: at 0.1 µM.

Assay [15] addresses T4, Testis-specific serine/threonine-protein kinase 2 (Homo sapiens). The settings on record: at 1 µM.
Assay [16] has as its target Casein kinase I isoform alpha (Homo sapiens) (UniProt P48729). The settings on record: at 0.1 µM.
Assay [17] has the same target. The following applies: at 1 µM.
In assay [18] the target is Casein kinase I isoform gamma-1 (Homo sapiens) (UniProt Q9HCP0). The following applies: at 0.1 µM.
Assay [19] has the same target. The settings on record: at 1 µM.
In assay [20] the target is Casein kinase I isoform gamma-2 (Homo sapiens) (UniProt P78368). The settings on record: at 0.1 µM.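 Also: values are mean inhibition figures reported as part of the GSK PKIS dataset.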
Casein kinase I isoform gamma-2 (Homo sapiens), sequence (P78368 whole entry, looked up, canonical isoform): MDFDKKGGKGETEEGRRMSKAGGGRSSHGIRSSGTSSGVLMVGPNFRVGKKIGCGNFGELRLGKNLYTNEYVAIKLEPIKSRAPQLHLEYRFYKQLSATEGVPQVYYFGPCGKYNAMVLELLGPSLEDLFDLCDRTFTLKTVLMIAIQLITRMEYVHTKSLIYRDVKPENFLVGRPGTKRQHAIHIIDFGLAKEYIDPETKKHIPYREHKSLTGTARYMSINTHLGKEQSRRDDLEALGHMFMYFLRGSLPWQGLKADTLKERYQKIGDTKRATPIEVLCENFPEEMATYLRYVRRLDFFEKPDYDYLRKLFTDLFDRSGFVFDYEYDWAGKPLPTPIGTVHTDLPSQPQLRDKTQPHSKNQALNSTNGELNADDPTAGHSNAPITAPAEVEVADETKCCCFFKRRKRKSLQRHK

Serine/threonine-protein kinase pim-2 (Homo sapiens), sequence (Q9P1W9 whole entry, looked up): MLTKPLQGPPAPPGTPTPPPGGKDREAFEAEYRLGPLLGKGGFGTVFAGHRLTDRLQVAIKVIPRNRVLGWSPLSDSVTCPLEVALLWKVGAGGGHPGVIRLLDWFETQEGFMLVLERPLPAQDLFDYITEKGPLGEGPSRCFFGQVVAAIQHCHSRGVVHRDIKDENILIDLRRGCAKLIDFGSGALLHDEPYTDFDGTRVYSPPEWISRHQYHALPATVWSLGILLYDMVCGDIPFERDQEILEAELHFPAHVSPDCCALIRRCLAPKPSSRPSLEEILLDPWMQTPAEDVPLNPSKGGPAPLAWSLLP
Serine/threonine-protein kinase SIK2 (Homo sapiens), sequence (Q9H0K1 whole entry, looked up): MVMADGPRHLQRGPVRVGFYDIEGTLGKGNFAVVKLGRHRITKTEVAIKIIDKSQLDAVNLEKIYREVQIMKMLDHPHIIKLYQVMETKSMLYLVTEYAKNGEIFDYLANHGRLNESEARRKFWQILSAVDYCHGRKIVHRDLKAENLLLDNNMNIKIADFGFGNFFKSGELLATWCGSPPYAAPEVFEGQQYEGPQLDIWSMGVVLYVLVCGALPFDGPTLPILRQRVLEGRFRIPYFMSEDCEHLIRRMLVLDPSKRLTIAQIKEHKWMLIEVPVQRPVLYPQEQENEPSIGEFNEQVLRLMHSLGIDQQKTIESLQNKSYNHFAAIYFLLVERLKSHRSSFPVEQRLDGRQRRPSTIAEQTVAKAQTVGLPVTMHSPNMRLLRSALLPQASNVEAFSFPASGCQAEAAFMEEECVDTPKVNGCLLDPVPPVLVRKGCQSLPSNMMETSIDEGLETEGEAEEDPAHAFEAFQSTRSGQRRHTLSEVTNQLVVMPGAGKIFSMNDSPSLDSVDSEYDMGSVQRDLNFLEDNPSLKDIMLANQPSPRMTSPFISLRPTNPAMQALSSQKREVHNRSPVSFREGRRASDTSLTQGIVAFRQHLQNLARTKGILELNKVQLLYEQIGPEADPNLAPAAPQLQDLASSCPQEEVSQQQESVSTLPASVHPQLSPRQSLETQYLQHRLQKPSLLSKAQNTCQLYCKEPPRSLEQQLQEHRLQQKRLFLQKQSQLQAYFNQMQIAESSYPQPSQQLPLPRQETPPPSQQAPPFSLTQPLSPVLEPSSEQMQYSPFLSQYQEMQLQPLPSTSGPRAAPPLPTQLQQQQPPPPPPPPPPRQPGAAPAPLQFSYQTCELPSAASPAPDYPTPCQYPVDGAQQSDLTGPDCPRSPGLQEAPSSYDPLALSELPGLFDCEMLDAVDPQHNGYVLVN
Casein kinase I isoform alpha (Homo sapiens), sequence (P48729 2-337 limits assumed): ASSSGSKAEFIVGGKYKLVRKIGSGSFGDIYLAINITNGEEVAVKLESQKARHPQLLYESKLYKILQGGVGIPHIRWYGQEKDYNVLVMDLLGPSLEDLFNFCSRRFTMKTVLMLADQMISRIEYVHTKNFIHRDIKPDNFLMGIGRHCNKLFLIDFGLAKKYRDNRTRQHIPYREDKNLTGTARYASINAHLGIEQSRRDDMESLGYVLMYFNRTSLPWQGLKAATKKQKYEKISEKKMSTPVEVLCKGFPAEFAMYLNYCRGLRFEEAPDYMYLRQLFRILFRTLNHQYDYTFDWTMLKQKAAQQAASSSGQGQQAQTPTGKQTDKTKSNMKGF
Serine/threonine-protein kinase SIK1 (Homo sapiens), sequence (P57059 whole entry): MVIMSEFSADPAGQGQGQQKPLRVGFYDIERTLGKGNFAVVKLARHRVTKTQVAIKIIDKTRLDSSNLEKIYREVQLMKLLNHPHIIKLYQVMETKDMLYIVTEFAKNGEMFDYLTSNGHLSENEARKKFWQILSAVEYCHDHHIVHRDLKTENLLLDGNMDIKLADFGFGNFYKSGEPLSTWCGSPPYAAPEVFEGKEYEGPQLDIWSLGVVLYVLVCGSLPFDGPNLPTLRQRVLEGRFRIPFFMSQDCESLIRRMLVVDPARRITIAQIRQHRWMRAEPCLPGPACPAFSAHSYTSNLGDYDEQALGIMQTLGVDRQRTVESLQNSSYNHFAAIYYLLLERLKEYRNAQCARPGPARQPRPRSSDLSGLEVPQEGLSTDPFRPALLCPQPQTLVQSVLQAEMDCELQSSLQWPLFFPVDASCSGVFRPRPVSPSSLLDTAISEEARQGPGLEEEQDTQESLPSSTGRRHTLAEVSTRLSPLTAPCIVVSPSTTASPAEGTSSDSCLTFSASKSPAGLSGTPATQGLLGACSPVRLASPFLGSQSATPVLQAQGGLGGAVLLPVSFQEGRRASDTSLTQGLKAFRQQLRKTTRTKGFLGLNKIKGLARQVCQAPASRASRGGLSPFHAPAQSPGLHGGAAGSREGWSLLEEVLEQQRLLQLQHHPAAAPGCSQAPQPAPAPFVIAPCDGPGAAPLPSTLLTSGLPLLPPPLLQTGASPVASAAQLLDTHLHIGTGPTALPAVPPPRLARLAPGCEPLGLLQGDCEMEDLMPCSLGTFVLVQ
Casein kinase I isoform gamma-1 (Homo sapiens), sequence (Q9HCP0 whole entry, looked up, canonical isoform): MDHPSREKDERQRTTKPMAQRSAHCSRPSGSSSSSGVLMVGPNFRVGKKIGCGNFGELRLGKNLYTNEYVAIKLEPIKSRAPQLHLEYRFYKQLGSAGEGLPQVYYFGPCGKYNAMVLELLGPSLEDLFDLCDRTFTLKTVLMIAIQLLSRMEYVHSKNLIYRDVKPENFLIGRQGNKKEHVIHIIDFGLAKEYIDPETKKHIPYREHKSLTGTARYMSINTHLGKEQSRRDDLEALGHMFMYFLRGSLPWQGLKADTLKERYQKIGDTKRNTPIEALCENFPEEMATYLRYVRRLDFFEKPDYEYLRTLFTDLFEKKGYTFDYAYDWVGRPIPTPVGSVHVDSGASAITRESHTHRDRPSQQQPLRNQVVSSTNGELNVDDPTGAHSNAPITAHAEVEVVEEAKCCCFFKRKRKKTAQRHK

As for `COc1cc(Nc2ncc3c(C)nc(-c4cccc(Oc5ccccc5)c4)n3n2)cc(OC)c1OC`, the inhibition in assay [1] is 1.14%; in assay [2] it was 0.34%; in assay [3] it was -0.16%; in assay [4], -0.04%; in assay [5], -1.56%; in assay [6] it was 3.67%. The inhibition in assay [7] worked out at 10.1%; in assay [8], 1.91%; in assay [9] it was 0.43%; in [10], 4.47%; in assay [11], 28.8%; in [12], 3.11%. The inhibition in assay [13] is 5.53%; in assay [14] it was 1.01%; in assay [15], -1.11%; in assay [16], 6.15%; in [17], 3.63%; in assay [18], 1.67%. Also, the inhibition in assay [19] came to 3.71%; in assay [20], 0.59%.

Regarding `Fc1ccc(-c2c(-c3ccncc3)nc3n2CCS3)cc1`, the inhibition in assay [1] is -3.85%; in assay [2], 0.35%; in [3] it was 0.43%; in [4], 1.37%; in assay [5], 1.61%; in [6], 5%. Also, the inhibition in assay [7] amounted to 7.55%; in assay [8], 5.11%; in assay [9], 5.89%; in assay [10], 0.11%; in assay [11] it was 2.15%; in assay [12] it was 2.46%. The inhibition in [13] is 2.91%; in assay [14] it was 1.87%; in [15] it was 2.38%; in assay [16] it was 2.51%; in [17], 4.21%; in [18] it was -1.2%. In addition, the inhibition in assay [19] was -0.38%; in assay [20] it was -1.41%.

As to `CCC(=O)Nc1ccc(C)c(-c2ccc(C(=O)NCC3CC3)cc2)c1`, the inhibition is 0.38% in assay [1]; 0.17% in assay [2]; 0.73% in assay [3]; 0.96% in assay [4]; 0.76% in assay [5]; 4.61% in [6]. The inhibition came to 5.28% in assay [7]; 4.06% in assay [8]; 6.63% in [9]; 2.36% in [10]; 2.69% in assay [11]; 3.66% in [12]. For the same compound, the inhibition in assay [13] came to 3.59%; in [14], 1.6%; in assay [15] it was 1.74%; in [16] it was 2.53%; in assay [17], 3.41%; in [18], 2.54%. For the same compound, the inhibition worked out at 3% in assay [19] and 2.3% in [20].

For the compound `CN(C)CCOc1ccc(-c2cc(-c3ccc4c(c3)CCC4=NO)c(-c3ccncc3)o2)cc1`, the inhibition in [1] is 0.08%; in assay [2], 1.08%; in assay [3] it was 0.13%; in assay [4] it was -0.29%; in [5], -0.04%; in [6], 0.11%. For the same compound, the inhibition in assay [7] was 6.09%; in [8], -4.64%; in assay [9], -1.24%; in assay [10], -2.4%; in assay [11] it was -0.95%; in assay [12], -0.74%. Besides, the inhibition was 0.17% in assay [13]; 0.18% in assay [14]; 1.16% in assay [15]; -1.99% in [16]; -1.5% in assay [17]; -1.03% in assay [18]. Besides, the inhibition is -0.13% in assay [19] and -0.84% in [20].

As to `COc1cc2ncn(-c3cc(OCCc4ccccc4)c(C(N)=O)s3)c2cc1OC`, the inhibition in [1] is 0.47%; in assay [2], -1.48%; in [3] it was -2.48%; in assay [4], 0.21%; in assay [5], -0.58%; in assay [6], 3.59%. The inhibition in [7] stood at 9.48%; in assay [8], 1.23%; in [9], 3.75%; in assay [10] it was 0.96%; in [11], 22.3%; in assay [12], 1.85%. Besides, the inhibition in assay [13] is 2.26%; in assay [14], -0.18%; in assay [15], -0.8%; in [16], 2.37%; in [17] it was 3.77%; in [18] it was 3.01%. Besides, the inhibition in [19] was found to be 5.65%; in assay [20] it was 2.92%.

Regarding `COc1cc(N2CCN(C(C)C)CC2)ccc1Nc1nc(Nc2ccc(F)cc2C(=O)NC[C@@H](O)CO)c2cc[nH]c2n1`, the inhibition in [1] was -3.2%; in [2], 1.39%; in assay [3], 5.28%; in assay [4], 2.43%; in [5], 4.77%; in [6], 1.88%. The inhibition is 9.27% in [7]; 4.52% in [8]; 9.21% in assay [9]; 1.74% in assay [10]; 4.23% in assay [11]; 45.9% in assay [12]. The inhibition came out at 84.9% in assay [13]; 15.7% in [14]; 53.7% in assay [15]; 4.46% in assay [16]; 12.9% in [17]; 2.26% in [18]. Besides, the values for the inhibition in assay [19] and in assay [20] were 17.9% and 2.13%, respectively.

Take `Cc1ccc(C(=O)NC(C)C)cc1-c1ccc(C(=O)NCC2CC2)cc1`: the inhibition in assay [1] was 1.24%; in assay [2], 1.28%; in assay [3] it was 2.53%; in [4] it was -1.12%; in [5], -1.11%; in assay [6], -0.49%. The inhibition in assay [7] was -1.49%; in assay [8], 0.37%; in assay [9], -9.28%; in [10] it was -1.37%; in [11], -1.07%; in [12] it was -1.97%. The inhibition in assay [13] is -1.52%; in assay [14], -1.67%; in assay [15] it was -1.52%; in assay [16], -3.83%; in assay [17], -5.5%; in assay [18], -2.95%. For the same compound, the inhibition in [19] was -2.32%; in assay [20] it was -2.65%.

For orientation: inhibition means the relative decrease from the control value, in per cent.

These data come from ChEMBL document CHEMBL1961873, “Compounds: GSK PKIS; Assays: Nanosyn kinase panel” (2012).
